How the values were obtained:
[1] = target: Tyrosine-protein kinase Lck (Homo sapiens) (UniProt P06239); details: at 10 µM
[2] = target: Tyrosine-protein kinase Lck (Homo sapiens) (UniProt P06239); details: at 1 µM
[3] = target: Tyrosine-protein kinase Lck (Homo sapiens) (UniProt P06239); details: at 10 µM; remark: listed apart in the source
[4] = target: Tyrosine-protein kinase Lyn (Homo sapiens) (UniProt P07948); details: at 1 µM
[5] = target: Tyrosine-protein kinase Lyn (Homo sapiens) (UniProt P07948); details: at 10 µM
[6] = target: Mitogen-activated protein kinase 3 (Homo sapiens) (UniProt P27361); details: at 1 µM
[7] = target: Mitogen-activated protein kinase 3 (Homo sapiens) (UniProt P27361); details: at 10 µM
[8] = target: Mitogen-activated protein kinase 1 (Homo sapiens) (UniProt P28482); details: at 1 µM
[9] = target: Mitogen-activated protein kinase 1 (Homo sapiens) (UniProt P28482); details: at 10 µM
[10] = target: MAP kinase-activated protein kinase 2 (Homo sapiens) (UniProt P49137); details: at 1 µM
MAP kinase-activated protein kinase 2 (Homo sapiens), sequence (P49137 whole entry, looked up): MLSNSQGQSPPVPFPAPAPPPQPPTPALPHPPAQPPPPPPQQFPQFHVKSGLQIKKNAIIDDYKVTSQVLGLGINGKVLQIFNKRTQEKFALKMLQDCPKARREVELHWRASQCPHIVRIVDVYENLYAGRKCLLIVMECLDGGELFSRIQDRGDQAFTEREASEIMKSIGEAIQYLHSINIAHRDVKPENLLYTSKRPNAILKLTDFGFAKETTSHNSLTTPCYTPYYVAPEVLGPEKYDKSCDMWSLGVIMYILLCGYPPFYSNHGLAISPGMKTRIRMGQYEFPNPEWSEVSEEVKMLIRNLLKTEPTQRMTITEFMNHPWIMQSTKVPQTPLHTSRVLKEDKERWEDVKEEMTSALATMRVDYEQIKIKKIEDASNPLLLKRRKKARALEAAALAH

Mitogen-activated protein kinase 1 (Homo sapiens), sequence (P28482 whole entry): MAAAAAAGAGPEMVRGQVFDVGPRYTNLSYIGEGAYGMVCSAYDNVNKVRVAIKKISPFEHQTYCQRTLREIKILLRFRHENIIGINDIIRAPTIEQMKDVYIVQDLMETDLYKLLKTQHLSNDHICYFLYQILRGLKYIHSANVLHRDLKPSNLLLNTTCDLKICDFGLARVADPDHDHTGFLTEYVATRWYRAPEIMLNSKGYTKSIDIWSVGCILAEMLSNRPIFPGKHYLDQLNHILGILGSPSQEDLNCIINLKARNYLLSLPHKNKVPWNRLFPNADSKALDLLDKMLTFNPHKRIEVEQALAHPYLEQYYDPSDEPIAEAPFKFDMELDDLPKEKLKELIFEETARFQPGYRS
Mitogen-activated protein kinase 3 (Homo sapiens), sequence (P27361 whole entry): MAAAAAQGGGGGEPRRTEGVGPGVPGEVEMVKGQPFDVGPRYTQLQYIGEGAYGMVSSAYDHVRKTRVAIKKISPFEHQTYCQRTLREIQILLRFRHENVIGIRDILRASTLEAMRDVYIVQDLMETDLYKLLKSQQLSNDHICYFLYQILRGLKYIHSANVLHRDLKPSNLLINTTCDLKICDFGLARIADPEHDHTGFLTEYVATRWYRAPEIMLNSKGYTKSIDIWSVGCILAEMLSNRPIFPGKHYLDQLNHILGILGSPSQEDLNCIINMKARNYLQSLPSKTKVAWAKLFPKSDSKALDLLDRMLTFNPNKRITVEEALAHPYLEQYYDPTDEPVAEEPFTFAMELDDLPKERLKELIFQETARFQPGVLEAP
Tyrosine-protein kinase Lck (Homo sapiens), sequence (P06239 2-509 limits assumed): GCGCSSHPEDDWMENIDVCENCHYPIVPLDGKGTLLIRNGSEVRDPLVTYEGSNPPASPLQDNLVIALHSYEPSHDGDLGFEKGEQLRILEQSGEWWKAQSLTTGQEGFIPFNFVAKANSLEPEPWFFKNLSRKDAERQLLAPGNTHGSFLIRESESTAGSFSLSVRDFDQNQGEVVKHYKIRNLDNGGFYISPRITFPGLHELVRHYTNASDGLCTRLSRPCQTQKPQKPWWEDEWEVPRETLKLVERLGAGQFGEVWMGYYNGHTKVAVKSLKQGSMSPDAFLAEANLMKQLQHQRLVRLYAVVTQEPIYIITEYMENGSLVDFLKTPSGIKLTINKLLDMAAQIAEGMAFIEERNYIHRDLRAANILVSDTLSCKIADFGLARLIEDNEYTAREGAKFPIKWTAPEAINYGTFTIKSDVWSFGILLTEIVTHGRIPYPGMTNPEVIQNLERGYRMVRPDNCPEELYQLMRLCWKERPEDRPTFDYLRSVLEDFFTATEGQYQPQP
Tyrosine-protein kinase Lyn (Homo sapiens), sequence (P07948 2-512 limits assumed): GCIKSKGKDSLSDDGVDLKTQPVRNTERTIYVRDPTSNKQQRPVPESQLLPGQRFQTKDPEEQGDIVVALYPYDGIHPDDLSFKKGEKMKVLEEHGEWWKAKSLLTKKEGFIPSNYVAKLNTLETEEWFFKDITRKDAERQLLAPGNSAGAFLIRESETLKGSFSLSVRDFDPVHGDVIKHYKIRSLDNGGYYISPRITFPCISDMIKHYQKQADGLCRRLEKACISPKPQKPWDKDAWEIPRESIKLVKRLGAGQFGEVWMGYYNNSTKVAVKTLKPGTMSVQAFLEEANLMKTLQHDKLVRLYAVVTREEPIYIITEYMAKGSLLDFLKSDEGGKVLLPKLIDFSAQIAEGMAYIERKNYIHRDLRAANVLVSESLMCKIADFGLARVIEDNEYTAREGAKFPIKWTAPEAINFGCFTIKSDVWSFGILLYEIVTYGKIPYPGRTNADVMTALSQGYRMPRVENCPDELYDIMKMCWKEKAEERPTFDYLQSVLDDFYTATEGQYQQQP

Compound	residual activity [1] [%]	residual activity [2] [%]	residual activity [3] [%]	residual activity [4] [%]	residual activity [5] [%]	residual activity [6] [%]	residual activity [7] [%]	residual activity [8] [%]	residual activity [9] [%]	residual activity [10] [%]
CNc1cc2c(Nc3cccc(Br)c3)ncnc2cn1	19	73	79	10	5	86	95	102	96	119
Cc1nc(-c2ccccc2)c(-c2ccncc2)o1	59	45	42	0	0	116	97	118	100	95
C[C@@H](N)[C@H]1CC[C@H](C(=O)Nc2ccncc2)CC1	–	–	–	99	100	113	109	102	105	–
Cc1cccc(-c2[nH]c(C(C)(C)C)nc2-c2ccc3c(c2)OCO3)n1	86	95	92	91	76	90	94	105	–	92
O=C1NC(=O)c2c1c1c3ccccc3[nH]c1c1[nH]c3cc(Br)ccc3c21	62	95	95	72	69	103	104	111	99	98
N#CC(C#N)=C(N)/C(C#N)=C/c1ccc(O)cc1	–	–	–	93	70	–	–	118	–	94
N#Cc1cnc2cnc(NCc3cccnc3)cc2c1Nc1ccc(F)c(Cl)c1	20	14	7	–	1	–	75	–	–	51
Cc1cncc2cccc(S(=O)(=O)N3CCCN(C(=O)CN)C[C@H]3C)c12	68	84	78	82	46	79	86	–	–	88
Oc1c2ccccc2c2c3c(cccc13)N=N2	69	89	43	70	30	59	72	88	55	79
Cn1nc2c3c(cccc31)C(=O)c1ccccc1-2	93	106	86	89	50	83	96	–	97	77
COc1ccc(CNc2nc(N(CCO)CCO)nc3c2ncn3C(C)C)cc1	77	104	79	74	78	91	87	123	87	96
CCN(CC)CCCCN1c2ccccc2Oc2ccc(Cl)cc21	120	101	64	102	67	112	114	116	104	115
O=C1Nc2ccc(Br)cc2/C1=C\c1cc2c([nH]1)CCCC2	–	–	–	21	22	–	–	104	106	108
O=C1Nc2ccccc2/C1=C1/Nc2ccccc2/C1=N\OCCC(O)CO (stereo not given)	5	5	8	4	-1	–	–	108	–	78
c1ccc(-c2n[nH]c3c2oc2ccccc23)cc1	–	–	–	68	30	86	80	–	–	–
COc1cc2ncnc(Nc3ccc(Oc4ccccc4)cc3)c2cc1OC	-1	-2	0	1	1	83	113	96	94	95
CC(C)n1cnc2c(NCc3ccccc3)nc(NCCCO)nc21	70	87	86	53	38	87	92	100	90	72
COc1cc2ncnc(N3CCN(C(=O)Nc4ccc(Oc5ccccc5)cc4)CC3)c2cc1OC	59	92	68	98	100	76	95	106	105	99
c1ccc2c(-c3ccncc3)c[nH]c2c1	79	94	101	105	91	77	87	101	99	90

Compound	residual activity [1] [%]	residual activity [2] [%]	residual activity [3] [%]	residual activity [4] [%]	residual activity [5] [%]	residual activity [6] [%]	residual activity [7] [%]	residual activity [8] [%]	residual activity [9] [%]	residual activity [10] [%]
COc1ccc(OC)c2c(=S)c3ccccc3[nH]c12	101	103	92	80	84	97	112	111	101	102
CO[C@@H]1[C@H](N(C)C(=O)c2ccccc2)C[C@H]2O[C@]1(C)n1c3ccccc3c3c4c(c5c6ccccc6n2c5c31)C(=O)NC4	5	5	6	6	2	75	–	101	98	75
Oc1ccc(-c2nc(-c3ccc(F)cc3)c(-c3ccncc3)[nH]2)cc1	45	80	26	66	11	123	93	113	98	87
N#CCCc1ccc2c(c1)-c1[nH]c3ccc([N+](=O)[O-])cc3c1CC(=O)N2	13	24	23	5	0	58	34	–	51	57
Cc1cc(Nc2nc(-c3ccccc3)nc3ccccc23)n[nH]1	6	36	13	9	4	–	–	106	–	–
CCN(CC)C(=O)c1ccc(Nc2nc(OCC3CCCCC3)c3nc[nH]c3n2)cc1	3	20	7	20	1	–	29	99	42	81
Ic1cccc(CSc2nnc(-c3ccncc3)o2)c1	66	82	87	63	47	82	82	111	83	77
CN(C)CCCn1cc(C2=C(c3c[nH]c4ccccc34)C(=O)NC2=O)c2ccccc21	49	80	43	79	22	–	–	–	–	108
Cc1nc2cc3nc(-c4cccs4)cnc3cc2n1C	54	89	48	91	32	114	95	100	103	104
O=[N+]([O-])c1ccc(-c2nc(-c3ccc(F)cc3)c(-c3ccncc3)[nH]2)cc1	86	92	82	75	23	85	72	113	109	92
CC#CC(=O)Nc1cc2c(Nc3ccc(F)c(Cl)c3)ncnc2cn1	71	97	84	78	51	100	88	101	103	89
Cc1ccc(S(=O)(=O)/C=C/C#N)cc1	94	87	97	92	94	97	114	113	110	93
CC(=O)c1ccc(N2CCOCC2)cc1O	–	–	–	105	98	91	89	–	–	100
Nc1cccc(-c2cc3c(Oc4cccc(O)c4)ncnc3[nH]2)c1	7	4	0	2	-1	–	–	120	83	71
Cn1cnc2cc3c(Nc4cccc(Br)c4)ncnc3cc21	24	41	34	8	2	103	85	107	95	108
CO[C@H]1C[C@@H]2CC[C@@H](C)[C@@](O)(O2)C(=O)C(=O)N2CCCC[C@H]2C(=O)O[C@H]([C@H](C)C[C@@H]2CC[C@@H](O)[C@H](OC)C2)CC(=O)[C@H](C)/C=C(\C)[C@@H](O)[C@@H](OC)C(=O)[C@H](C)C[C@H](C)/C=C/C=C/C=C/1C	80	102	124	86	131	83	116	102	101	86
CCC(=O)Nc1ccc2ncnc(Nc3cccc(Br)c3)c2c1	67	77	75	28	5	83	85	93	94	88
COc1ccc(S(=O)(=O)N(CCO)c2ccccc2CN(C)C/C=C/c2ccc(Cl)cc2)cc1	51	105	43	97	65	82	70	111	103	78

Reference: ChEMBL document CHEMBL2218924, “A broad activity screen in support of a chemogenomic map for kinase signalling research and drug discovery” (Biochem J, 2013)
